Source: PubChem BioAssay AID588441 (Southern Research Specialized Biocontainment Screening …, 2011)
Records with an inconclusive call do not appear. The source made the active and inactive calls. How the calls were made is not given here.

experiment: HepG2 cell cytotoxicity, cytotoxicity control, set 5 (AID 588441); conditions: series mostly up to 50 µM; viability: at the top concentration

Structure (SMILES)	viability
COc1ccc(N2CCN(C(=O)c3ccc(CNc4c(N5CCOCC5)c(=O)c4=O)cc3)CC2)cc1	109% (inactive)
CC1CC(C)CN(C(=O)C2CCC(CNc3c(N4CCCCC4)c(=O)c3=O)CC2)C1 (stereo not drawn)	109% [at 15 µM] (inactive)
CCOC(=O)CSc1ncnc2c1cnn2-c1ccc(C)cc1C	97.2% (inactive)
CC(C)OC(=O)CSc1ncnc2c1cnn2-c1ccccc1	98.7% (inactive)
O=C(NCCc1ccc(Cl)cc1)c1ccc(CNc2c(N3CCOCC3)c(=O)c2=O)cc1	99.1% (inactive)
COC(=O)CSc1ncnc2c1cnn2-c1ccc(C)cc1C	99% (inactive)
CCC(C)NC(=O)CSc1nc2ccccc2c(=O)[nH]1 (stereo not drawn)	100% (inactive)
CCOC(=O)CSc1ncnc2c1cnn2-c1ccccc1	95.6% (inactive)
